# HP1b chromo inh: inhibitors of HP1-beta chromodomain binding to methylated histone tails; P83916; AlphaScreen HP1-beta / biotin-H3K9me3 peptide binding; Potency, µM (top dose mostly 114 µM), for the others: at the top dose activity change, negative = inhibition, most hits filed as inhibitors; 390,000 tested, 0.56% active; further: nearly all actives have a fitted effect of over 70% in size
# Target sequence (P83916 whole entry, looked up): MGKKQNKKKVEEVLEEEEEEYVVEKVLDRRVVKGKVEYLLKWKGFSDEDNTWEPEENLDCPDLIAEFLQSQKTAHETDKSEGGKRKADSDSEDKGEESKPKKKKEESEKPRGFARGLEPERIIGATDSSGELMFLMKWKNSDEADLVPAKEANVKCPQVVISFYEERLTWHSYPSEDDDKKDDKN
#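 HP1-beta protein (50 nM final) preincubated 30 min at room temperature with biotinylated H3(1-18)K9me3 peptide (50 nM) in PBS pH 7.4, 0.01% Tween-20, then compound added for 30 min. AlphaScreen streptavidin donor/nickel chelate acceptor beads (10 ug/mL final), 30 min dark, luminescence read.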
# JMJD2A Tudor inh: JMJD2A Tudor domain (human) inhibition; O75164; AlphaScreen JMJD2A-Tudor / H3K4me3 peptide binding; Potency, µM (doses to about 114 µM), for inactives: top-dose activity change, negative = inhibition, hits mostly inhibitors; 390,000 tested, 4.4% active; AID 504339; further: on the % scale 0 is the no-effect control and ±100 the full control effect; nearly all actives have a fitted effect of over 50% in size
# Sfp inh: blocks B. subtilis Sfp PPTase activity. AID 1490. Q9F4F7. 310,000 tested, 3.5% active. Potency, µM, for inactives: largest response in the series, negative = inhibition, usual class: inhibitors. Biochemical Sfp PPTase activity, qHTS;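 further: the enzyme is Sfp with the accession as filed and its product quenches rhodamine fluorescence; 0% = enzyme reaction without inhibitor and -100% = no enzyme wells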
#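 Reaction rates are the 30-min fluorescence difference (ex 525, em 598 nm) in wells containing 15 nM Sfp, 5 uM rhodamine-CoA and 12.5 uM BHQ-2-YbbR at pH 7.6 with 10 mM MgCl2.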
# BAZ2B inh: BAZ2B (human) inhibition. AlphaScreen BAZ2B-H3K14Ac peptide displacement. 360,000 tested, 4.4% active. Potency, µM (series often up to 114 µM), inactives show at the top dose activity change, negative = inhibition, hits mostly inhibitors. AID 504333. Q9UIF8; further: on the % scale 0 is the no-effect control and ±100 the full control effect; nearly all actives have a fitted effect of over 60% in size
#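 Protein-peptide AlphaScreen: BAZ2B 50 nM, b-H3K14Ac 50 nM, 1x PBS pH 7.4 + 0.01% Tween-20. Preincubation 30 min RT; cpd 30 min RT (top 110 uM); beads 20 min RT, light-protected.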
# G9a block: G9a (human) methyltransferase inhibition | G9a H3K9 monomethylation, AlphaScreen, 2 h | 350,000 tested, 8.8% active | Potency, µM (doses to about 102 µM), inactives show at the top dose activity, negative = inhibition, hits mostly inhibitors; further: on the % scale 0 is the no-effect control and ±100 the full control effect; nearly all actives have a fitted effect of over 75% in size
# Target sequence (Q96KQ7 913-1193 limits assumed): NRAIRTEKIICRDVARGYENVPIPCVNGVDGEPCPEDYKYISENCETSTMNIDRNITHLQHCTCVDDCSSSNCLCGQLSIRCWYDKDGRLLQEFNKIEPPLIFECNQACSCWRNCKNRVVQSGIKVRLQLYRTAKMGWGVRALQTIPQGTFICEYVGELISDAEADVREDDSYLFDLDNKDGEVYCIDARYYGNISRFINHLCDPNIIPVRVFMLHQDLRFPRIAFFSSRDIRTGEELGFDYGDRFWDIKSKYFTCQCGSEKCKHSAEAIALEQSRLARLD
#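 AlphaScreen read-out: biotin-H3K9 peptide (500 nM) methylation by 20 nM enzyme with 20 uM SAM, 2 h at room temperature after 15 min compound preincubation; anti-monomethyl H3K9 antibody plus donor/acceptor beads, 10 min dark.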
# The depositor's hits bear a star; ? = inconclusive; · = no result given; ! = repeats disagree; [ ] = dose if it differs, or a comment. Compounds with a hit are over-represented: about 12% of the library has one in this group of screens. The call rests on the fitted dose curve; in most records, active means well fitted curve in the direction sought with a large enough effect; inconclusive means small, poorly fitted or top-dose-only effect, or another doubt; inactive means no such curve, though single readings can be large; an effect the other way counts as inactive or inconclusive. Potency means the concentration at half of the fitted maximal effect.
SMILES,HP1b chromo inh,JMJD2A Tudor inh,Sfp inh,BAZ2B inh,G9a block
C/C(CC(C)C)=N\Nc1ccc(S(N)(=O)=O)cc1[N+](=O)[O-],-7.7%,?,-0.4%,·,?
O=C(N/C(=C\c1ccco1)C(=O)N1CCOCC1)c1ccco1,20.1%,-5.5%,28.2µM*,3.9%,31.6µM*
CC1CN(C(=O)C(C)N2CCN(c3cccc(Cl)c3)CC2)CC(C)O1 (stereo unspecified),?,63.1µM*,5.3%,-2.8%,34.6%
COc1ccc(S(=O)(=O)N(C(C)=O)c2ccc(OC(C)=O)c3ccccc23)cc1[N+](=O)[O-],40.8%,-25.5%,8.8%,4.0%,79.4µM*
Cc1ccc(S(=O)(=O)N2CC(=NO)C2)cc1,35.8%,-6.2%,4.3%,-3.8%,44.7µM*
CCCc1ncc(CN2CCC(C(=O)Nc3cccc(-c4cscn4)c3)CC2)cn1,29.4%,-24.7%,11.9%,-14.3%[57.1 µM],0.2%
C=CCNc1nc(-c2sc(NC(=O)CC)nc2C)cs1,-3.4%,-29.7%,-17.6%,?,8.91µM*
CC1CN(C(=O)COC(=O)c2ccc(C#N)cc2)CC(C)O1 (stereo unspecified),38.8%,-1.5%,13.6%,-24.9%,50.1µM*
CCOc1ccccc1NC(=O)C(=O)N/N=C/c1cc(Br)ccc1O,22.8%,?,8.2%,8.91µM*,14.3%
CN(C)c1cccc(C(=O)NNC(=S)NC2CC3CCC2C3)c1 (stereo unspecified),?,?,12.0%,-25.6%,50.1µM*
Cc1cc(C(=O)COC(=O)C2=COCCO2)c(C)n1-c1ccc2c(c1)OCO2,9.2%,-23.7%[57.1 µM],?,50.1µM*,?
Cc1cc(C)nc(/N=c2/ssnc2Cl)c1,-16.4%,-19.3%,20µM*,·,6.31µM*
COc1ccc(S(=O)(=O)N2CCN(CC(=O)Nc3cccc(OC)c3)CC2)cc1,12.5%[57 µM],-5.9%,5.1%,-16.9%,15.4%
COC(=O)N1c2ccccc2C23[C@@H]4CN5CCC[C@]6(CCC12C(O)(C6)C4=O)[C@H]53,·,·,-4.8%,·,·
O=C(/C=C/c1cccc(C(F)(F)F)c1)OCC(=O)N1CCN(c2ccccc2)CC1,21.0%,-2.7%,·,·,·
CCCCCCC(NC(=O)c1ccc(C)cc1)C(=O)O (stereo unspecified),21.8%,-25.3%,·,·,·
CCOC(=O)c1c(-c2ccco2)csc1NC(=O)CSc1nnc(N)s1,6.0%,-35.6%,25.1µM*,?,39.8µM*
O=C(Nc1ccc2oc(-c3ccncc3)nc2c1)c1cccs1,49.3%,-32.5%,-20.9%,56.2µM*,-26.0%[12.7 µM]
COC(=O)C(N)CS (stereo unspecified),·,·,-95.6%,·,-45.5%[2.33 µM]
Oc1ccc(C(=S)N2CCCC2)cc1,-19.3%,-6.3%,20µM*,-2.6%,·
Cc1ccc(NC2Nc3cc(C)nn3S2)c(C)c1 (stereo unspecified),11.8%,?,11.0%,-25.3%,1.12µM*
Cn1c(CCNC(=O)c2ccco2)nc2cc(NC(=O)COc3ccc(Cl)cc3)ccc21,39.3%,-13.9%,·,-1.3%,?
C=CCn1c(COc2ccc(Cl)cc2)nnc1SCC(=O)NCC(=O)OCC,24.2%,-19.1%,14.5%,-26.1%,28.2µM*
CNC(=O)c1[nH]cnc1C(=O)Nc1ccccn1,-2.3%,?,-0.4%,56.2µM*,·
COc1ccc(-c2nnc3n2N=C(c2ccc(OC)c(OC)c2)CS3)c(OC)c1,·,-15.2%,3.0%,·,·
SMILES,HP1b chromo inh,JMJD2A Tudor inh,Sfp inh,BAZ2B inh,G9a block
Cc1oc(-c2cccs2)nc1CS(=O)CC(=O)NCCc1ccccc1 (stereo unspecified),20.6%,-25.7%,-8.5%,-24.9%,50.1µM*
CC1(C)CC2CC(C)(CN2C(=O)c2ccc([N+](=O)[O-])cc2[N+](=O)[O-])C1 (stereo unspecified),8.4%,-26.1%,4.3%,-15.1%,-7.4%
N#Cc1nc(-c2ccc(OCc3ccccc3Cl)cc2)oc1N1CCC(C(N)=O)CC1,12.3%,-14.2%,·,·,·
COc1ccc(-n2nc3c(N4CCCC(C(=O)NCc5ccc(C)cc5)C4)nnc(C)c3c2C)cc1 (stereo unspecified),14.1%,56.2µM*,·,50.1µM*,?
O=C(OCC#CCSc1nnc(-c2cccc3ccccc23)o1)c1cccc(F)c1,·,40.1%,·,·,·
Fc1ccc(NC(=S)Nc2cccc3cnccc23)cc1,-12.4%,-14.0%,2.82µM*,-36.4%,35.5µM*
C=CCNC(=S)NNC(=O)C(CCCC)CC(C)(C)O (stereo unspecified),47.6%,-5.0%,17.8µM*,?,?
CCOc1ccc(C(=O)Nc2cc(NC(=O)c3ccc(OCC)c(Cl)c3)cc(C(=O)O)c2)cc1Cl,?,50.1µM*,2.4%,?,?
O=C(O)c1sc2cc(C(F)(F)F)cnc2c1-c1ccccc1,64.2%,-30.0%,-21.0%,-7.2%,13.4%[0.0925 µM]
CCCCC(=O)Nc1cccc(NC(=O)CC)c1,27.2%,-13.2%,-0.9%,-18.8%,-17.1%[12.7 µM]
O=C(Nc1ccc(Cl)cc1Cl)c1ccc(Br)o1,-19.1%,-1.4%,-1.9%,-3.2%,18.1%
CCC(=O)c1ccc(OCC(=O)N(C)CC(=O)Nc2cccc(F)c2)cc1,67.2%,0.0%,2.3%,-10.2%,-13.4%[59 µM]
CN(C)c1cccc2c(C=C(C#N)C#N)ccc(N(C)C)c12,22.4µM*,15.8µM*,-4.4%,20µM*,8.91µM*
COc1ccc(C2=Nn3c(nnc3-c3cccc(OC)c3OC)SC2)cc1,·,-24.1%,3.5%,·,·
CCOc1ccccc1N=Nc1c(C)[nH]n(C(N)=S)c1=O,4.5%,?,-22.2%,?,-13.9%[0.501 µM]
O=C(O)c1ccccc1NC(c1ccccc1)c1ccc2cccnc2c1O (stereo unspecified),25.1µM*,28.2µM*,·,·,·
Oc1c(C(Nc2ccccn2)c2ccccc2F)ccc2cccnc12 (stereo unspecified),12.3%,14.1µM*,·,20µM*,?
O=C(CSc1n[nH]c(-c2ccccn2)n1)Nc1ccccc1F,28.8%,2.51µM*,?,4.47µM*,29.1%
Cc1cc(C)cc(Nc2nc3ccccc3nc2-n2nc(C)cc2C)c1,226.4%,95.9%,·,60.1%,82.4%[59 µM]
CC(NC(=O)/C=C/c1ccco1)c1nc2ccccc2n1Cc1c(Cl)cccc1Cl (stereo unspecified),-5.5%,3.5%,50.1µM*,7.7%,7.6%[59 µM]
O=C(COc1ccc(F)cc1)Nc1nc(-c2ccccn2)cs1,1.2%,79.4µM*,·,?,44.7µM*
COc1cc(S(=O)(=O)NCCc2c(C)[nH]c3ccccc23)c(C)cc1C,?,28.2µM*,·,35.5µM*,?
CCCSc1nnc2c(n1)OC(c1cccs1)Nc1ccc(Br)cc1-2 (stereo unspecified),26.9%,?,·,-33.2%,?
COC(=O)c1ccc(C(=O)NCCCCO)cc1,14.1%,-9.1%,21.0%,-4.9%,1.2%

# Screens from PubChem BioAssay.
